This is a sample that favours compounds with a hit; in the whole collection about 4.2% have one here.
NALP3 yeast inh – blocks the NALP3 inflammasome reconstituted in yeast; hit rate 0.39% among 330,000; Yeast reconstituted NLRP3/ASC/caspase-1, beta-gal luminescence, 24 h; inhibition, % at 10 µM; AID 2825;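 active = inhibition of 50% or more; inactive = inhibition below 50%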;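 also: plate controls were induced DMSO wells for no effect and uninduced yeast grown without galactose for full effect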
TIM10 inh – inhibits growth of TIM10 yeast strain; S. cerevisiae TIM10 strain growth, BacTiter-Glo luminescence, 24 h; inhibition, % at 10 µM; hit rate 1.4% among 330,000; AID 463195;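 active = inhibition of 40% or more at the single tested concentration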;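 also: wild-type TIM10 isogenic control strain grown at permissive 25 °C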
NALP1 yeast inh – NALP1 inhibition. S. cerevisiae NALP1/ASC/caspase-1 growth, X-gal OD620, 72 h. inhibition, % at 10 µM. hit rate 0.61% among 280,000; in the data active = inhibition mostly above about 24%, no sharp cut-off; inactive = mostly below about 32%
tim23-1 inh – growth inhibitors of tim23-1 mutant yeast; S. cerevisiae tim23-1 growth, BacTiter-Glo luminescence, 24 h; hit rate 1.3% among 330,000; inhibition, % at 20 µM;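 active = growth inhibition of the mutant yeast at or above 50%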;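 also: temperature-sensitive mutant grown at 25 °C; plate controls were DMSO-treated mutant yeast for no effect and medium wells lacking yeast for full effect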
tim10-1 inh – tim10-1 yeast growth inhibition; AID 463190; hit rate 2.2% among 330,000; S. cerevisiae tim10-1 ts strain growth, BacTiter-Glo, 24 h; inhibition, % at 20 µM;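 active = inhibition of at least 40%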;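 also: mutant grown at 25 °C; 0% = DMSO wells with yeast and 100% = wells holding no yeast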
PfHsp90 set2 – reduces growth (ATP signal) of yeast expressing P. falciparum Hsp90; S. cerevisiae expressing PfHsp90, BacTiter-Glo ATP, 48 h; yeast lacking PDR1 and PDR3 efflux regulators; inhibition, % at 9.4 µM; hit rate 0.32% among 310,000; AID 504621;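 active = every replicate shows inhibition above about 80%, whatever the replicate mean, limit read from the data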;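 also: 0% = DMSO neutral controls and 100% = 20 µM radicicol positive controls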
TIM10 conf – confirmation of TIM10 yeast growth inhibitors. S. cerevisiae tim10 strain growth, BacTiter-Glo luminescence, 24 h. inhibition, % at 10 µM. hit rate 63% among 4,600. AID 463215. shares compounds with TIM10 inh;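 active = inhibition of yeast growth at or above a set limit in either of two replicates at 10 µM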;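 also: this counterscreen used the strain with wild-type TIM10; 0% = yeast with DMSO and 100% = medium wells lacking yeast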
* hit, by the source's call; x = not tested or not shown.

SMILES	NALP3 yeast inh	TIM10 inh	NALP1 yeast inh	tim23-1 inh	tim10-1 inh	PfHsp90 set2	TIM10 conf
O=C(Cn1nnc(-c2ccccc2)n1)NNC(=O)c1ccco1	12	-16	4	1	-9	-5	x
COc1ccc(/C=C(/C(=O)Nc2ccccc2C(=O)N2CCCC2)c2ccccc2)cc1	-6	43*	13	30	34	x	28
CCC(C)[C@H](NC(=O)Nc1ccccc1F)C(=O)OC (stereo not given in full)	10	5	15	-11	-19	1	x
CC(=O)Nc1c(O)nc(SCC(=O)Nc2nnc(SCc3ccccc3)s2)[nH]c1=O	19	-12	-1	21	-10	-14	x
COc1cc(NC2c3ncccc3C(=O)N2Cc2ccco2)cc(OC)c1OC (stereo not given)	1	-4	-1	16	2	9	x
Cn1c(=O)n(C)c2cc(/C=C(/C#N)C(=O)NCc3ccco3)ccc21	4	43*	12	21	34	-1	37*
CC(C)(C)C(=O)NC(=S)Nc1cc(C(F)(F)F)ccc1N1CCOCC1	5	48*	-15	38	39	6	25
COc1ccc2oc(=O)c(C(=O)OCc3ccccc3)cc2c1	19	15	13	42	33	-47	x
O=[N+]([O-])c1ccc(Sc2nc3ccccc3o2)c([N+](=O)[O-])c1	42	47*	21	-183	19	x	68*
O=C(Nc1ccc(Cl)cc1Cl)c1cc2ccccc2o1	17	-12	26	7	2	-27	x
CCN1C(=O)/C(=C/c2ccc(C)s2)NC1=S	-4	41*	-8	30	36	-1	-18
Cc1cc(NC(=O)c2ccccc2)sc1C	39	52*	23	44	38	-8	42*
COc1ccc(C(=O)Nc2cc(C(=O)O)cc(C(=O)O)c2)cc1Cl	1	-2	6	2	6	-36	x
CCn1c(SC)nnc1C1CCN(CC(=O)Nc2ccccc2N2CCOCC2)CC1	15	3	0	6	-15	12	x
Cc1c(C(=O)OC2CCCCC2)[nH]c2c1C(=O)CC(C)(C)C2	36	96*	12	21	-7	-23	-7
COc1ccccc1C(=O)CN1C(=O)NC2(CCc3ccccc32)C1=O (stereo not given)	9	4	x	21	7	28	x
NC(=O)c1ccsc1NC(=O)COC(=O)c1cc(=O)[nH]c2ccccc12	6	-2	x	-1	3	x	x
CCN1C(=O)/C(=C\c2cccs2)C(C(=O)OC)=C1C	26	-14	6	35	17	x	x
CCCOc1cccc(C(=O)NCCNC(=O)c2ccco2)c1	17	-8	14	11	-16	-3	x
CCN(CC)Cc1ccc(NC(=O)c2sc3cc(Cl)ccc3c2Cl)cc1	28	44*	x	19	18	12	40*
CC(C)c1ccc(N(CC(=O)NC2CCCC2)C(=O)CCC(=O)Nc2ccccn2)cc1	21	13	4	7	-20	7	x
CCN1C(=O)/C(=C/c2nc3ccccc3c(=O)n2-c2ccccc2)c2ccccc21	-5	43*	27	42	25	-7	26
Cc1cc(C(=O)N/N=C/c2cc(Br)cc(Br)c2OC(=O)c2cccc(F)c2)n[nH]1	10	6	14	-11	-6	-32	x
CC1=NN(c2ccccc2)C(=O)/C1=C\C=C\c1ccccc1	11	54*	-3	42	28	x	38*
O=C(Cc1ccccc1)N/N=C/c1cc(Br)cc(Cl)c1O	24	45*	19	38	39	9	51*
SMILES	NALP3 yeast inh	TIM10 inh	NALP1 yeast inh	tim23-1 inh	tim10-1 inh	PfHsp90 set2	TIM10 conf
Cc1ccc(C)c(NC(=S)N/N=C/C(C)c2ccccc2)c1 (stereo not given)	14	49*	-10	26	38	-6	26
O=C(c1ccc(Cl)cc1)N(Cc1ccco1)C1CCS(=O)(=O)C1 (stereo not given)	2	-5	12	5	5	1	x
CSC1=C(C#N)C(=O)NC(c2ccc(Cl)cc2)S1 (stereo not given)	6	46*	x	44	31	0	23
Cc1cccc(N2CCN(C(c3ccccc3)c3nnnn3C(C)(C)C)CC2)c1C (stereo not given)	20	41*	11	17	19	-17	4
O=C(/C=C/c1ccc(O)c(O)c1)c1ccccc1O	14	42*	-18	27	33	37	11
COc1cc(C(=O)N/N=C/c2coc3ccccc3c2=O)cc(OC)c1OC	3	9	-11	33	20	31	x
CCCNC(=O)c1ccc2c(c1)ncn2-c1cc(C)cc(C)c1	9	42*	2	38	27	-2	22
CCOc1ccc(N2CC(C(=O)NC3CCCC3)CC2=O)cc1 (stereo not given)	14	12	-2	0	3	-3	x
CCOc1ccc(N=C(/C(C(=O)C(=O)N2CCOCC2)=C(/O)c2ccccc2)c2ccccc2)cc1	16	2	-4	1	-11	5	x
COc1ccc(Oc2ccc(/C=C/C(=O)c3ccc(O)cc3)cc2[N+](=O)[O-])cc1	32	44*	33	49	31	-17	39*
CCOC(=O)CNC(=O)CSc1nnc(CCc2nc3ccccc3[nH]2)n1C	10	-3	0	-4	5	-5	x
CCN(CC)c1ccc(-c2n[nH]c(=S)n2-c2ccccc2)cc1	17	41*	-2	32	21	-19	27
COc1ccc(NC(C)C(=O)Nc2cc(C(F)(F)F)ccc2N2CCOCC2)c(OC)c1 (stereo not given)	11	41*	39	33	28	-3	15
CCCc1cc(C(=O)N2CCN(c3ccccc3C)CC2)cs1	-49	40*	16	34	32	x	36*
COc1ccc(CNC(=S)N/N=C/c2ccc(OC)c(OC)c2)cc1	16	40*	16	7	20	-39	23
O=C(COC(=O)c1cc(=O)[nH]c2ccccc12)Nc1nc(-c2ccc(F)cc2)cs1	x	x	x	x	x	-16	x
Cc1[nH]nc(N=CC2=C(O)CC(C)(C)CC2=O)c1-c1ccc(Cl)cc1	1	41*	8	21	36	-2	30*
COc1cc(OC)c2c(=O)cc(-c3ccccc3)oc2c1	33	-17	2	9	10	3	x
O=C(CC1SC(=O)N(c2ccccc2)C1=O)Nc1ccccc1 (stereo not given)	5	16	-14	22	38	-3	x
Cc1ccc(C(=O)N2[C@@H]3CN(C)C(=O)[C@@]2(Cc2ccccc2)[C@H]2C(=O)N(C)C(=O)[C@@H]32)cc1	x	x	x	x	x	-17	x
Cc1ccc(S(=O)(=O)/N=C(\N)c2ccc(Cl)cc2)cc1	x	x	19	x	x	28	x
Cc1nc2ccccc2c(=O)n1/N=C/c1ccc(N(C)C)cc1	15	1	13	10	-6	-1	x
